This is an account of results in PubChem BioAssay (NCATS).

Assay [1] can be described thus: qHTS to identify inhibitors of the type 1 interferon - major histocompatibility complex class I in skeletal muscle: primary screen against the NCATS Pharmaceutical Collection (AID 1347407).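 Further: luminescence of HiBiT knocked into endogenous HLA-B as interferon-induced MHC class I level.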 In outline: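 Immortalized human myoblasts (C25cl48) with HiBiT knocked into endogenous HLA-B*08:01 were stimulated with 4.0 ng/ml IFN-beta and treated with compounds ([…] top 46 uM) for 24 hrs at 37 C. HiBiT lytic luminescence read.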

For assay [2], the target named is Protein phosphatase 1D (Homo sapiens) (UniProt O15297). Description: RapidFire Mass Spectrometry qHTS Assay for Modulators of WT P53-Induced Phosphatase 1 (WIP1) (AID 1347424).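 Further: amount of dephosphorylated VEPPL-S-QETFS peptide product formed by WIP1; series mostly up to about 63 µM.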 The method, boiled down:
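10 nM WIP1 + cpd, 1 h RT; + 2 uM VEPPL-pS-QETFS, 5 min RT; stop 0.5% formic acid; labelled product standard 1 uM; RapidFire MS. Buffer 50 mM Tris pH 7.5, 30 mM MgCl2, 1 mM TCEP.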

Assay [3] has the same target. Description: Rhodamine-PBP qHTS Assay for Modulators of WT P53-Induced Phosphatase 1 (WIP1) (AID 1347425). In outline: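 The read-out is the change in Rhodamine-PBP fluorescence (f1 - f0, ex 525/em 598 nm) as Pi is released, read each minute for 11 min. Final reaction: 5 nM WIP1, 10 uM phosphopeptide VEPPL-pS-QETFS, 10 uM Rh-PBP, 50 mM Tris-HCl pH 7.5, 30 mM MgCl2. Compound was preincubated with enzyme for 1 hour at room temperature.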

Assay [4] in a line: Primary qHTS for inhibitors of La Crosse Virus (LACV) - induced cell death in SH-SY5Y cells (AID 1508616).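 Further: top concentration of the series differs between compounds; higher means more rescue of cells from virus-induced death.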 The method, boiled down:
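Luminescent ATP readout (ATPLite 1step, 5 min room temperature) measured rescue from LACV-induced death after 6 days of infection at 0.01 MOI; normalized to infected DMSO wells and uninfected DMSO wells.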

Assay [5] in a line: qHTS to identify inhibitors of the type 1 interferon - major histocompatibility complex class I in skeletal muscle: primary screen against the NCATS LOPAC collection (AID 1347405).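 Further: lytic HiBiT luminescence reporting HLA-B protein level.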 Further: potency means the concentration at half of the fitted maximal effect. The method, boiled down:
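Immortalized human C25cl48 myoblasts with HiBiT knocked into endogenous HLA-B*08:01 were stimulated with 4.0 ng/ml IFN-beta and given compounds in a 7-point, 1:4.3 titration from 46 uM final; after 24 hrs, lytic HiBiT luminescence was read.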

Assay [6] can be described thus: qHTS for inhibitors of adenylyl cyclases using a fission yeast platform: a pilot screen against the NCATS LOPAC library (AID 1347410). In outline:
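S. pombe CHP2027 (AC9-GNAS-PDE4D2) carrying PKA-repressed fbp1-GFP, incubated 18 h at 30C in EMM with LOPAC compounds at up to 57 uM. GFP gain-of-signal read by laser scanning cytometry; DMSO negative control.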

Assay [7] deals with Single-stranded DNA cytosine deaminase (Homo sapiens) (UniProt Q9GZX7). The assay can be described thus: Validation qHTS assay for inhibitors of Activation Induced Cytidine Deaminase (AID): AID signal (AID 1347429). In outline:
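AID and UDG were combined and compounds added at final up to 114 uM, then DJC20/DJC23 FRET substrate was added for 4 hr at room temperature. NaOH was then added for 30 min before fluorescence was read at 540/590 nm.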

The target in assay [8] is Calcium and integrin-binding protein 1 (Homo sapiens) (UniProt Q99828). Description: Validation qHTS for Identification of Calcium Integrin Binding protein 1 (CIB1) Competitor (AID 1508618). In outline: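 CIB1-GST (1 uM final) incubated 15 min at room temperature with compounds (up to 114 uM), then FITC-labelled alphaIIb peptide (100 nM) added. FP read (Ex 480/Em 540) after 15 min, pH 7.4 buffer containing 5 mM CaCl2.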
Chain of Calcium and integrin-binding protein 1 (Homo sapiens) (Q99828 whole entry, looked up): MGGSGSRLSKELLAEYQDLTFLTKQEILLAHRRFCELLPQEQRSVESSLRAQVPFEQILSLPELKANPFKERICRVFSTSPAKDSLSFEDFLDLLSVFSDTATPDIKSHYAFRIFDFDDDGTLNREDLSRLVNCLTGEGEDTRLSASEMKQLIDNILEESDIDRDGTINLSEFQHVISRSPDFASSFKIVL

The target is the same in assay [9]. The assay can be described thus: Primary qHTS for Identification of Calcium Integrin Binding Protein 1 (CIB1) Competitor (AID 1508620).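 Further: GST tagged CIB1 binding a fluorescein labelled alphaIIb integrin peptide tracer; top concentration of the series differs between compounds.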 In outline: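 CIB1-GST (1 uM final) and compound incubated 15 min at room temperature before adding FITC-alphaIIb peptide tracer (100 nM final). Competition for binding read by fluorescence polarization (ex 480, em 540) after another 15 min at room temperature.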

Assay [10] is described as follows: qHTS to identify inhibitors of the type 1 interferon - major histocompatibility complex class I in skeletal muscle: primary screen against the NCATS Mechanism Interrogation Plate v5.0 (MIPE) Libary (AID 1347411). Further: nearly all actives have a fitted effect of over 65% in size. Further: potency means the concentration at half of the fitted maximal effect. The method, boiled down: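 Immortalized human C25cl48 myoblasts with HiBit knocked into endogenous HLA-B*08:01 were stimulated with 4.0 ng/ml IFN-beta and exposed to compounds (11-point 1:3 titration, top 46 uM final) for 24 hrs at 37 C; HiBiT lytic luminescence measured.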

Results filed as inconclusive are left out. Activity calls are given as the source filed them. The call rests on the fitted dose curve; in most records, active means well fitted curve in the direction sought with a large enough effect; inconclusive means small, poorly fitted or top-dose-only effect, or another doubt; inactive means no such curve, though single readings can be large; an effect the other way counts as inactive or inconclusive.

Chain of Single-stranded DNA cytosine deaminase (Homo sapiens) (Q9GZX7 whole entry, looked up): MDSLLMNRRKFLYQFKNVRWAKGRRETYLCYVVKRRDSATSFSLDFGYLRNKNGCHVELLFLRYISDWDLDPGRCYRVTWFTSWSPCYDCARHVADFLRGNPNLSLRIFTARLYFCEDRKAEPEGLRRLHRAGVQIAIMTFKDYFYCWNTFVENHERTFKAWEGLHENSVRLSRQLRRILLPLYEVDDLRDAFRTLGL
Chain of Protein phosphatase 1D (Homo sapiens) (O15297 whole entry, looked up): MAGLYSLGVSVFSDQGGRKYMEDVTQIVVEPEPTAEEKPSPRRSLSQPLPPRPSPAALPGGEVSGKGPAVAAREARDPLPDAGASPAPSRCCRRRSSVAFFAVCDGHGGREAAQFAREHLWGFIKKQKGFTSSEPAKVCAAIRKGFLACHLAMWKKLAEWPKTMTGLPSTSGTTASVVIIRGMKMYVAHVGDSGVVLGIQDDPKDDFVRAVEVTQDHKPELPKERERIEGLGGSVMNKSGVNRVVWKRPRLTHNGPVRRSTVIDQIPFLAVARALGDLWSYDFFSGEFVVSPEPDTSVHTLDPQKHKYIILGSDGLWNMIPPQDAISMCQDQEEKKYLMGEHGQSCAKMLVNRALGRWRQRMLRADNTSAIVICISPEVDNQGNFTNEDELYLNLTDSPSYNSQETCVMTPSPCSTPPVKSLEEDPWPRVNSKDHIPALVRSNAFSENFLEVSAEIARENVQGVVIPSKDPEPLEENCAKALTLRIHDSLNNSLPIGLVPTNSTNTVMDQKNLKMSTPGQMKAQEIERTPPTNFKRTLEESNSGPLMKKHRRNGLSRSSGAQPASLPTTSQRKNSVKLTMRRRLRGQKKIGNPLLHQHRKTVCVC

Take `COC[C@@H](c1ccc(C(F)(F)F)cc1)N1CCN(C2(C)CCN(C(=O)c3c(C)ncnc3C)CC2)C[C@H]1C`: the Potency result in assay [1] was “inactive”. The call in assay [2], in assay [3] and in assay [4] was inactive.
`O=C1NC(=O)C(c2ccccc2)(c2ccccc2)N1`: the Potency result in [5], in assay [1], in [7] and in [9] was “inactive” each time. Moreover, the result in [6], in [2], in assay [3], in [4] and in [8] was inactive.
As for `O=C(O)CCc1nc(-c2ccccc2)c(-c2ccccc2)o1`, the Potency result in [5], in assay [1], in assay [7] and in [9] was “inactive” throughout. The result in assay [6], in [2], in [3] and in assay [4] was inactive.
Turning to `CN1C[C@H]2c3ccccc3Oc3ccc(Cl)cc3[C@@H]2C1`, the Potency entry in assay [1] and in assay [9] was “inactive” in each case. Besides, the result in [2] and in assay [3] was inactive.
On to `CCCCC1C(=O)N(c2ccccc2)N(c2ccccc2)C1=O`, for which the Potency in assay [5] is 15.8 µM (active). The outcome in assay [6] and in assay [4] was inactive. Besides, in assay [7], the Potency entry is “inactive”.
As for `CCn1cc(C(=O)O)c(=O)c2ccc(C)nc21`, the Potency result in assay [5], in assay [1], in assay [7] and in assay [9] was “inactive” each time. Besides, the compound was called inactive in assay [6], in assay [2], in assay [3] and in assay [4].
As for `C[C@@H](O)[C@H]1C(=O)N2C(C(=O)O)=C(S[C@@H]3CN[C@H](C(=O)N(C)C)C3)[C@H](C)[C@H]12`, the Potency entry in assay [1] and in assay [9] was “inactive” each time. For the same compound, the outcome in [2], in [3] and in assay [4] was inactive.
As for `COc1ccccc1N1CCN(CCCNc2cc(=O)n(C)c(=O)n2C)CC1`, the Potency entry in assay [5], in assay [1], in assay [7] and in assay [9] was “inactive” throughout. Moreover, the compound was classed as inactive in assay [6], in assay [2], in assay [3], in assay [4] and in assay [8].
Take `C[N+](C)(C)CCCCCC[N+](C)(C)C`: the Potency result in assay [5], in assay [1], in [7] and in assay [9] was “inactive” each time. Besides, the outcome in [6], in [2], in [3], in [4] and in assay [8] was inactive.
For the compound `Clc1ccc(Cn2c(CN3CCCC3)nc3ccccc32)cc1`, the Potency entry in assay [5], in assay [1], in [10], in assay [7] and in assay [9] was “inactive” each time. Also, the result in assay [6], in assay [2], in assay [3], in assay [4] and in assay [8] was inactive.
For `O=C(O)c1cc(-c2ccccc2)nc2ccccc12`, the Potency entry in assay [1] is “inactive”. In addition, the outcome in assay [2], in assay [3] and in [4] was inactive.
Consider `NCCS`, for which the Potency entry in [5], in assay [1] and in [7] was “inactive” throughout. The result in assay [6], in [2], in [3], in [4] and in assay [8] was inactive.
Consider `COc1cccc(-c2cc(=O)c3ccccc3o2)c1N`, for which the Potency entry in [5], in [10], in assay [7] and in [9] was “inactive” each time. In addition, the call in assay [6], in [4] and in [8] was inactive.
Take `CC/C(=C(\c1ccccc1)c1ccc(OCCN(C)C)cc1)c1ccccc1`: the call in assay [6], in [2], in assay [3] and in assay [4] was inactive. The Potency in assay [10] was 30.1 µM (active). Moreover, in [7], the Potency entry is “inactive”.
